# The campaign covered roughly 360,000 compounds. About 350 (0.097%) were called active. The entries come from a sample that favours actives as a whole. A number with no mark means an inactive call. Cut-off read from the data, not from the text of the source: active = inhibition above about 16% (passing the limit was not always enough); inconclusive = no clear call, values can overlap the other calls; inactive = below that.
# System: UDP-N-acetylbacillosamine N-acetyltransferase PglD (Campylobacter jejuni)
# Experiment: C. jejuni PglD acetyltransferase inhibitors, primary screen, biochemical, DTNB colorimetric, single point (AID 602405)
# Settings: purified PglD enzyme, DTNB colorimetric CoA detection; at 12.5 µM; stronger effect = higher value
row,SMILES,inhibition
1,O=C(c1cccc(Cl)c1)N1CCN(Cc2ccccc2)CC1,-4.44%
2,CCCNC(=O)C[C@H]1C[C@@H]2c3cc(NC(=O)c4ccc5c(c4)OCO5)ccc3O[C@@H]2[C@@H](CO)O1,-7.26%
3,CC(=O)N(C)C[C@H]1Oc2cc(C#CCN(C)C)ccc2S(=O)(=O)N([C@H](C)CO)C[C@H]1C,-4.02%
4,O=C(Nc1ccccc1)N[C@@H]1CC[C@H](CCn2cc(C3(O)CCCC3)nn2)O[C@@H]1CO,2.19%
5,C[C@@H]1CN([C@@H](C)CO)C(=O)c2cc(C#CCN(C)C)cnc2O[C@@H]1CN(C)Cc1ccccn1,3.09%
6,Cc1ccc(S(=O)(=O)NCC[C@H]2CC[C@H](NC(=O)c3ccccn3)[C@H](CO)O2)cc1,0.367%
7,COc1cccc(NC(=O)N(C)C[C@H]2Oc3ncc(C4=CCCCC4)cc3C(=O)N([C@H](C)CO)C[C@H]2C)c1,10.3%
8,C[C@H]1CN([C@@H](C)CO)S(=O)(=O)c2ccc(C#Cc3ccccc3F)cc2O[C@@H]1CN(C)C(=O)c1ccc2c(c1)OCO2,1.7%
9,O=C(C[C@@H]1CC[C@@H]2[C@H](COC[C@H](O)CN2Cc2cccc(F)c2)O1)NCc1ccncc1,-0.388%
10,COC(=O)C[C@@H]1CC[C@H]2[C@@H](COC[C@H](O)CN2C(=O)Nc2ccccc2OC)O1,-0.947%
11,O=C(N[C@H]1C=C[C@@H](CC(=O)N2CCN(c3ccccc3)CC2)O[C@@H]1CO)c1ccncc1,1.58%
12,CCNC(=O)Nc1ccc2c(c1)C(=O)N(C)[C@@H]1CC[C@H](CC(=O)NC3CCCCC3)O[C@H]1CO2,1.07%
13,C[C@@H]1CN([C@@H](C)CO)C(=O)c2cc(NC(=O)Cc3ccccc3)ccc2O[C@@H](C)CCCCO[C@H]1CN(C)C(=O)Nc1cccc2ccccc12,-0.256%
14,O=C(c1ccc(F)cc1)N1CCCCN2[C@@H](CO)[C@H](c3ccc(-c4ccccc4)cc3)[C@@H]2C1,1.69%
15,C[C@@H]1CCCCO[C@@H](CN(C)Cc2ccc(C(=O)O)cc2)[C@H](C)CN([C@H](C)CO)C(=O)c2cc(NC(=O)Nc3ccc(F)cc3)ccc2O1,0.576%
16,CN1c2ccc(-c3ccccc3F)cc2[C@H]2[C@H](CCN2C(=O)Nc2cc(F)ccc2F)[C@H]1CO,-0.933%
17,CS(=O)(=O)Nc1ccc2c(c1)[C@H]1C[C@@H](CC(=O)NCCc3ccccc3)O[C@@H](CO)[C@H]1O2,1.04%
18,COc1ccccc1CNC(=O)C[C@@H]1CC[C@@H]2[C@@H](COc3ccc(NC(=O)Nc4ccc(F)c(F)c4)cc3C(=O)N2C)O1,0.834%
19,CCCc1cn(CC[C@@H]2CC[C@H](NS(=O)(=O)c3ccccc3Cl)[C@H](CO)O2)nn1,-0.55%
20,C[C@@H]1CN([C@H](C)CO)S(=O)(=O)c2ccc(/C=C/c3ccccc3)cc2O[C@@H]1CN(C)C(=O)Nc1ccc(F)cc1,4.65%
21,O=C(NCC[C@@H]1CC[C@@H](NC(=O)Nc2cc(F)ccc2F)[C@H](CO)O1)Nc1ccc(Cl)cc1,0.614%

row,SMILES,inhibition
1,CCN(CC(=O)Nc1ccc(C)c(S(=O)(=O)N(C)C)c1)Cc1ccccc1,-3.38%
2,C[C@@H]1CCCCO[C@@H](CN(C)C(=O)Cc2ccccc2)[C@@H](C)CN([C@@H](C)CO)C(=O)c2cc(NC(=O)c3ccccc3)ccc2O1,-0.412%
3,C[C@@H]1CN([C@H](C)CO)S(=O)(=O)c2ccc(C#CCN(C)C)cc2O[C@@H]1CN(C)C(=O)C1CCCCC1,-0.634%
4,CC(C)C#Cc1ccc([C@@H]2[C@@H](CO)N3CCCCN(C(=O)c4ccc5c(c4)OCO5)C[C@H]23)cc1,-1.45%
5,Cc1noc(C)c1NC(=O)N(C)C[C@@H]1Oc2ccc(NC(=O)Nc3ccc4c(c3)OCO4)cc2C(=O)N([C@H](C)CO)C[C@H]1C,-1.03%
6,CO[C@@H]1CN(C)C(=O)c2cc(NC(=O)C3CCC3)ccc2OC[C@H](C)N(Cc2nccs2)C[C@H]1C,0.477%
7,COc1ccccc1C(=O)Nc1ccc(C)c(S(=O)(=O)N2CCCCC2)c1,-5.07%
8,COc1ccc(NC(=O)Nc2ccc3c(c2)C(=O)N([C@@H](C)CO)C[C@@H](C)[C@H](CN(C)Cc2ccc(Cl)c(Cl)c2)O3)cc1,6.96%
9,O=C(C[C@H]1C=C[C@H](NC(=O)Nc2cc(F)ccc2F)[C@H](CO)O1)Nc1ccccc1,-2.58%
10,CO[C@@H]1CC[C@@H]2CCOc3ccc(C#N)cc3C(=O)N(C)C[C@@H](OC)[C@@H](C)C(=O)N(C)C[C@H]1O2,2.01%
11,O=C(C[C@H]1C[C@@H]2c3cc(NC(=O)C4CCC4)ccc3O[C@@H]2[C@@H](CO)O1)NCCN1CCCCC1,3.36%
12,C[C@H]1CN([C@@H](C)CO)C(=O)Cc2cc(NC(=O)c3ccncc3)ccc2O[C@@H]1CN(C)C(=O)Nc1ccccc1,3.86%
13,CCCC#Cc1cnc2c(c1)C(=O)N([C@H](C)CO)C[C@H](C)[C@H](CN(C)C(=O)Cc1ccncc1)O2,0.18%
14,CCOC(=O)CSC1=C(C#N)C(c2sccc2C)CC(=O)N1 (stereo not drawn),-0.988%
15,C[C@@H]1CCCCO[C@@H](CN(C)S(=O)(=O)c2ccccc2)[C@H](C)CN([C@H](C)CO)C(=O)c2cc(NC(=O)CCC(F)(F)F)ccc2O1,0.918%
16,CCOC(=O)C1CCN(CC(=O)Nc2ccc(OC)c(S(=O)(=O)N3CCCCC3)c2)CC1,2.34%
17,CCC(=O)N1C[C@@H](C)[C@H](OC)CN(C)C(=O)c2ccc(NC(=O)NC(C)C)cc2OC[C@H]1C,-4.33%
18,C[C@@H]1CN([C@H](C)CO)S(=O)(=O)c2ccc(C#Cc3ccccc3F)cc2O[C@@H]1CN(C)C(=O)c1ccc2c(c1)OCO2,-1.88%
19,C[C@H]1CN([C@@H](C)CO)C(=O)c2cccc(NC(=O)C3CCOCC3)c2O[C@H]1CN(C)S(C)(=O)=O,-0.415%
20,C[C@@H]1CN([C@H](C)CO)S(=O)(=O)c2ccc(C#CCC3CCCC3)cc2O[C@H]1CN(C)Cc1ccc(C(=O)O)cc1,6.4%
21,O=C(Nc1ccc(Sc2ccc(Br)cc2)cc1)c1ccco1,20.2% (active)

row,SMILES,inhibition
1,O=C(CC1CC1)Nc1ccc2c(c1)[C@@H]1C[C@@H](CC(=O)NC3CCCCC3)O[C@@H](CO)[C@@H]1O2,0.63%
2,COc1ccc(NC(=O)C2=NNC(=O)CC2)cc1S(=O)(=O)N1CCCCC1,25.4% (active)
3,Cc1ccc(CN(CC(=O)NCC2CCCO2)S(=O)(=O)c2ccc(C)cc2)cc1 (stereo not drawn),-1.95%
4,C[C@@H]1CN([C@@H](C)CO)C(=O)c2cccc(NS(=O)(=O)c3ccc(Cl)cc3)c2O[C@@H]1CN(C)C(=O)Nc1ccccc1,0.684%
5,CCCNC(=O)N1C[C@@H]2[C@H](c3ccccc31)[C@@H](CO)N2C(=O)NC(C)C,4.12%
6,O=S1(=O)CC(NCc2ccccc2)C(Nc2ccc(Cl)cc2)C1 (stereo not drawn),35.4% (active)
7,C=CC1=C(C(=O)O)N2C(=O)[C@@H](NC(=O)/C(=N\OCC(=O)O)c3csc(N)n3)[C@H]2SC1,-2.51%
8,CCC(=O)N1[C@@H](CO)[C@@H]2c3ccccc3N(C(=O)c3ccccc3F)C[C@@H]21,-0.466%
9,C[C@@H](NC(=O)[C@H]1[C@H](CO)[C@H]2Cn3c(cccc3=O)[C@H]2N1C(=O)C1CC1)c1ccccc1,-3.9%
10,C[C@H](CO)N1C[C@H](C)[C@@H](CN(C)Cc2ccc3c(c2)OCO3)Oc2c(NC(=O)C3CCOCC3)cccc2C1=O,-0.262%
11,COc1cccc(C(=O)Nc2ccc3c(c2)C(=O)N(C)[C@H]2CC[C@H](CC(=O)N[C@@H](C)c4ccccc4)O[C@H]2CO3)c1,0.936%
12,Cc1noc(C)c1S(=O)(=O)N(C)C[C@@H]1Oc2ccc(NC(=O)C3CC3)cc2CC(=O)N([C@@H](C)CO)C[C@@H]1C,-3.27%
13,Cc1ccc(S(=O)(=O)N2CCC(C(=O)N3CCCCCCC3)CC2)cc1,-2.53%
14,C=CC1=C(C(=O)O)N2C(=O)[C@@H](NC(=O)/C(=N/OCC(=O)O)c3csc(N)n3)[C@H]2SC1,71% (active)
15,C[C@H]1CN([C@@H](C)CO)C(=O)c2cc(N(C)C)ccc2O[C@@H]1CN(C)S(=O)(=O)c1ccc(Cl)cc1,14.8%
16,CC(C)NC(=O)N1[C@@H]2CN(C(=O)Nc3ccc(F)cc3)c3ccccc3[C@@H]2[C@@H]1CO,2.48%
17,CCCNC(=O)N(C)C[C@@H]1Oc2cc(-c3ccccc3)ccc2S(=O)(=O)N([C@H](C)CO)C[C@H]1C,3.76%
18,COc1ccccc1S(=O)(=O)N1CC[C@@H]2[C@H](CO)Nc3ccc(-c4ccccc4F)cc3[C@@H]21,2.37%
19,Cc1noc(C)c1S(=O)(=O)Nc1ccc2c(c1)CC(=O)N([C@@H](C)CO)C[C@@H](C)[C@H](CN(C)C)O2,-1.66%
20,O=C(C[C@@H]1CC[C@H]2[C@@H](COC[C@@H](O)CN2C(=O)Nc2ccc(Cl)cc2)O1)NC1Cc2ccccc2C1,2.05%
21,CC(=O)N1C[C@@H]2[C@H](c3ccccc31)[C@H](CO)N2Cc1ccc(Cl)cc1,2.15%

row,SMILES,inhibition
1,CN(C)/C=C1\C=C(c2ccccc2)OC1=O,-0.491%
2,C[C@@H]1CCCCO[C@H](CN(C)Cc2ccc(C(F)(F)F)cc2)[C@@H](C)CN([C@@H](C)CO)C(=O)c2cc(NC(=O)c3ccncc3)ccc2O1,3.05%
3,COc1cccc(CNC(=O)C[C@@H]2C=C[C@@H](NC(=O)C3CCC3)[C@@H](CO)O2)c1,-2.99%
4,COc1ccc(-c2ccc3c(c2)O[C@@H](CN(C)CC2CCOCC2)[C@@H](C)CN([C@@H](C)CO)S3(=O)=O)cc1,-0.251%
5,CCCNC(=O)C[C@@H]1C[C@@H]2c3cc(N(C)C)ccc3O[C@@H]2[C@H](CO)O1,-5.6%
6,CO[C@@H]1CN(C)C(=O)c2ccc(NC(=O)c3ccc(F)cc3)cc2OC[C@H](C)N(C(=O)c2ccc(F)cc2)C[C@@H]1C,-1.94%
7,CCCOc1ccc(F)cc1-c1cc(C(=O)Nc2ccc(F)cc2)[nH]n1,21.5% (active)
8,CCC(=O)Nc1ccc2c(c1)C(=O)N(C)C[C@@H](OC)[C@@H](C)CN(Cc1ccccc1OC)[C@H](C)CO2,0.2%
9,CO[C@H]1CN(C)C(=O)c2ccc(NC(=O)C3CC3)cc2OC[C@@H](C)N(C)C[C@H]1C,4.48%
10,C[C@@H]1CN([C@@H](C)CO)S(=O)(=O)c2ccc(C#Cc3cccnc3)cc2O[C@@H]1CN(C)C(=O)CN(C)C,0.034%
11,CC=Cc1ccc2n(c1=O)C[C@@H]1[C@@H](CO)[C@H](C(=O)NCc3cccc(OC)c3)N[C@H]21 (mixture of isomers),0.651%
12,C[C@H](CO)N1C[C@H](C)[C@H](CN(C)Cc2ccccc2)Oc2ccc(NC(=O)Cc3ccccc3)cc2C1=O,-3.27%
13,CCCNC(=O)N1[C@H](C#N)[C@@H](c2ccc(C3=CCCC3)cc2)[C@H]1CO,10.3%
14,CN1CCN(C(=O)C[C@@H]2C=C[C@@H](NS(=O)(=O)c3cccc(F)c3)[C@@H](CO)O2)CC1,-7.9%
15,O=C(NCCS(=O)(=O)NCc1ccc(Cl)cc1)c1ccccc1,0.839%
16,OC[C@H]1[C@@H](c2ccc(/C=C/c3ccccc3)cc2)[C@H]2CN(Cc3cccnc3)CCCCN21,-0.638%
17,COCCNC(=O)C[C@H]1CC[C@@H]2[C@H](COc3ccc(NC(=O)Nc4cccc(F)c4)cc3C(=O)N2C)O1,0.139%
18,O=C(C[C@@H]1CC[C@H](NC(=O)C2CC2)[C@H](CO)O1)NCc1ccccc1Cl,-4.45%
19,C[C@@H]1CN([C@@H](C)CO)C(=O)c2c(c3ccccc3n2C)-c2ccccc2CO[C@H]1CN(C)C(=O)N[C@H](C)c1ccccc1,-3.17%
20,C[C@H]1CCCCO[C@@H](CN(C)C(=O)Nc2cccc3ccccc23)[C@@H](C)CN([C@@H](C)CO)C(=O)c2cc(NS(=O)(=O)c3ccc(Cl)cc3)ccc2O1,19.9%

# — PubChem BioAssay AID602405 (Broad Institute, 2012)
